Type in all cases: functional
Experiment [1] concerns the target Solute carrier family 2, facilitated glucose transporter member 1 (Homo sapiens) (UniProt P11166). As to the kind of experiment: ST_JUDE_LEISH: Cytotoxicity at 2uM final concentration against transgenic Leishmania Mexicana promastigotes LmGLUT1 that are glucose transport deficient and complemented with the human glucose transporter GLUT1. Activity is measured by DNA content using SYBR green in vitro.

The target in experiment [2] is Hexose transporter 1 (Plasmodium falciparum) (UniProt O97467). Put plainly: ST_JUDE_LEISH: Cytotoxicity at 2uM final concentration against transgenic Leishmania Mexicana promastigotes LmPfHT that are glucose transport deficient and complemented with the Plasmodium falciparum hexose transporter. Activity is measured by DNA content using SYBR green in vitro.
The target of experiment [3] is Glucose transporter (Leishmania mexicana) (UniProt O61059). As to the kind of experiment: ST_JUDE_LEISH: Cytotoxicity at 2uM final concentration against transgenic Leishmania Mexicana promastigotes LmGT2 that are glucose transport deficient and complemented with the L. Mexicana glucose transporter 2. Activity is measured by DNA content using SYBR green in vitro.

The structures appear in SMILES notation.

Chain of Solute carrier family 2, facilitated glucose transporter member 1 (Homo sapiens) (P11166 whole entry): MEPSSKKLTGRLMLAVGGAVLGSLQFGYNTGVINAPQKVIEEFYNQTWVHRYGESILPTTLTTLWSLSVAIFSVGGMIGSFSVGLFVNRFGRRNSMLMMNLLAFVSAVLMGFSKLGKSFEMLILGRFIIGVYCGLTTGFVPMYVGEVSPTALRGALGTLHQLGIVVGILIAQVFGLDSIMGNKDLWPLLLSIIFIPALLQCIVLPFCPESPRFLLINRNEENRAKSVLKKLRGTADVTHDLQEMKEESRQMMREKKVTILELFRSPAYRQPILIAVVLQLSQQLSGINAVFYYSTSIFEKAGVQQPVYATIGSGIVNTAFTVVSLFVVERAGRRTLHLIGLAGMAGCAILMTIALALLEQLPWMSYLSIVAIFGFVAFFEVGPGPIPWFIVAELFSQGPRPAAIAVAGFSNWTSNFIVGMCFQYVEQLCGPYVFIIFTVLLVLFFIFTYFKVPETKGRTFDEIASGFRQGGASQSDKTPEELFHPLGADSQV

The term inhibition denotes the change of the read-out against control, counted positive when it falls. On to `CCCCNc1nc(NCCCC)c2c(C)c(Cc3ccccc3)c(NCCCC)nc2n1`, for which the inhibition in experiment [1] is 39.8%; in experiment [2] it was 43.6%; in experiment [3], 12.3%.

Regarding `CN1CCC(N(Cc2ccc(-c3ccc(C(F)(F)F)cc3)cc2)C(=O)Cn2c(SCc3cccc(F)c3F)cc(=O)c3c2CCC3)CC1`, the inhibition is -1.29% in experiment [1], 0.12% in experiment [2] and 1.56% in experiment [3].

`CC(C)[C@H]1CC[C@H](C)C[C@@H]1OC(=O)N[C@@H](Cc1ccc(O)cc1)C(=O)NC1CCN(Cc2ccc(OCCCN(C)C)cc2)C1` (stereo partly specified): the inhibition came to 5.09% in experiment [1], 3.96% in experiment [2] and 3.06% in experiment [3].

As for `CC1(C)NC(N)=NC(=N)N1OCCCOc1ccc(N)cc1`, the inhibition was -1.98% in experiment [1], -0.16% in experiment [2] and -1.26% in experiment [3].

Turning to `O=C(Nc1ccc(OC2CCN(Cc3ccc(F)cc3)C2)c(Cl)c1)c1cccs1` (stereo unspecified), the inhibition in experiment [1] is 2.66%; in experiment [2], 2.25%; in experiment [3] it was 0.55%.

For the compound `COc1c(C2CCN(CCCCNC(=O)c3cccc(-c4ccc(C(F)(F)F)cc4)c3)CC2)ccc2c1CCCC2`, the figures for the inhibition in experiment [1], in experiment [2] and in experiment [3] were 2.51%, 1.75% and 11.1%, respectively.

Take `CN(C)CCCN1CCN(Cc2ccc(-c3ccc(-c4nc5ccccc5[nH]4)s3)cc2)CC1`: the inhibition is 11.2% in experiment [1], 8.38% in experiment [2] and 12.1% in experiment [3].

Turning to `O=S(=O)(c1ccccc1)C1CC1`, the inhibition is 1.39% in experiment [1], 0.38% in experiment [2] and -0.5% in experiment [3].

`Cc1[nH]n(-c2cccc(Cl)c2)c(=O)c1-c1ccc(Cl)cc1`: the inhibition in experiment [1] was -3.78%; in experiment [2] it was -2.18%; in experiment [3], -2.07%.

Consider `CN1CCCN(Cc2cccc(-c3cccc(NS(=O)(=O)c4cccc5cccnc45)c3)c2)CC1`, for which the inhibition in experiment [1] came out at 10.4%; in experiment [2] it was 10.8%; in experiment [3], 2.53%.

For `CCC(CC)CN1C(=O)C(c2ccccc2)(c2ccccc2)N=C1N`, the inhibition was 6.55% in experiment [1], 5.61% in experiment [2] and 6.88% in experiment [3].

For `CC(C(=O)N1CCCC1)N1CCN(C(c2ccccc2)c2ccccc2)CC1` (stereo unspecified), the inhibition in experiment [1] was found to be 2%; in experiment [2] it was 2.36%; in experiment [3], 2.74%.

Source of the values: ChEMBL document CHEMBL3433997, “St. Jude Leishmania screening dataset” (2016).
